This is part of a sample that, as a whole, favours compounds with a hit. Of some 83,000 tested, about 20% had one in any assay.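 How to read the values: 0–100, growth inhibition (40 = 60% inhibited); 0, no net growth; -100 to 0, cell death (-40 = 40% of starting cells died; -100 = all dead).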 Values without a mark were called inactive. Active and inactive are the calls of the source.
These compounds were tested on CAKI-1 renal (assay: NCI-60 one-dose screen, 48 h (100 = growth as untreated, 0 = no growth, -100 = all killed)). Details: 10 µM unless noted.
Protocol: Growth inhibition of the CAKI-1 human tumor cell line is measured as a screen for anti-cancer activity. Cells are grown in 96 well plates and exposed to the test compound for 48 hours. Compounds are tested at a single concentration, which is 10^-5 M for most compounds. The reported endpoint is percent growth (GI% or GIPRCNT), where numbers from 0 - 100% represent growth inhibition, and numbers from -100% - 0 represent cell death. For example, a value of 40 represents 60% growth inhibition. A value of 0 means no net growth occurred over the course of the experiment. A value of -40 indicates 40% of cells at the beginning of the experiment died by the end of the experiment. A value of -100 means all cells are dead at the end of the experiment.
NCI-60 Human Tumor Cell Lines Screen was performed using the standard one-dose NCI protocol, which is described in more detail at https://dtp.cancer.gov/discovery_development/nci-60/default.htm.
Compounds with GIPRCNT values below 10 were considered active. Activity score was based on GIPRCNT using the following formula: […]
Score is 0 for GIPRCNT values of 100 or above, 50 for GIPRCNT values of 0, and 100 for GIPRCNT values of -100.

Q: Which growth does the source give for `COc1ccc(-c2nnc(COc3ccc(NS(=O)(=O)c4ccc(OC)cc4)cc3F)o2)cc1` here?
A: Its growth is 64.1%.

Q: For `COc1cc(Cn2c(-c3nonc3N)nc3ccccc32)ccc1C`, which growth is on record?
A: Its growth is 46%.

Q: For `Cc1cc(Nc2nc(C(=O)Nc3ccccc3)nc3ccccc23)n[nH]1`, which growth is on record?
A: The growth was 24%.

Q: Which growth does the source give for `COc1ccc(/C(=N/O)c2cc(OC)c(OC)c(OC)c2)c(OC)c1N` here?
A: Its growth is 23.9%.

Q: `CCN1C(=O)N(CC)C2Nn3c(s/c(=C\c4cccc(F)c4)c3=O)=NC21` (stereo not given) was tested. Which growth did it give?
A: Its growth is 48.9%.

Q: With `C=C1C(=O)O[C@H]2[C@H]1CC/C(Cn1cc(-c3ccsc3)nn1)=C\CC[C@@]1(C)O[C@@H]21` as the compound, how does the growth read?
A: The growth was -53.5% (active).

Q: `Nc1c(C(=O)Nc2cccc(C(F)(F)F)c2)sc2nc3c(cc12)CCCCC3` was tested. Which growth did it give?
A: The growth was 16.2%.

Q: With `O=C(O)c1cn(C2CC2)c2cc(N3CCN(S(=O)(=O)c4ccc(Cl)c(Cl)c4)CC3)c(F)cc2c1=O` as the compound, how does the growth read?
A: Its growth is 3.06% (active).

Q: How did the growth turn out when `Oc1ccc(Cl)cc1-c1cc(-c2ccc(Cl)cc2)n[nH]1` was run?
A: The growth was 47.7%.

Q: Which growth does the source give for `CC[C@H](C)[C@H]1NC(=O)[C@@H](N[C@](C)(O)[C@@H](N)CC(C)C)[C@@H](C)OC(=O)[C@H](Cc2ccc(OC)cc2)N(C)C(=O)[C@@H]2CCCN2C(=O)[C@H](CC(C)C)NC(=O)[C@@H](C)C(=O)[C@H](C(C)C)OC(=O)C[C@@H]1O` here?
A: The growth was -22.1% (active).

Q: For `CN(C)CCCNC(=O)C(c1ccccc1)c1ccccc1`, which growth is on record?
A: The growth was 99.5%.

Q: `CCC(c1ccc(OC)cc1)C(CC)c1ccc(OCC[N+](C)(C)C)cc1` (stereo not given) was tested. Which growth did it give?
A: Its growth is 99.2%.

Q: With `Cc1cnc(NC(=O)C(Cc2ccccc2)NC(=O)c2ccccc2)s1` (stereo not given) as the compound, how does the growth read?
A: Its growth is 92.4%.

Q: How did the growth turn out when `c1ccc2c(c1)Oc1ccccc1C2C1c2ccccc2Oc2ccccc21` was run?
A: The growth was 74.5%.

Q: How did the growth turn out when `COc1cc2oc(-c3cccc(NC(=O)Nc4ccc5c(c4)OCO5)c3)cc(=O)c2c(OC)c1OC` was run?
A: The growth was 48.6%.

Q: Which growth does the source give for `COc1cc(C2C=C(C)N=C3SC=CN32)cc(OC)c1OC` (stereo not given) here?
A: Its growth is 96.9%.

Q: For `CSc1ccccc1C#C/C=C\C#Cc1ccccc1N1CCCCC1=O`, which growth is on record?
A: Its growth is 95%.

Q: `O=C(O)c1ccc(-n2c(=O)c3ccccc3c3ccccc3c2=O)cc1` was tested. Which growth did it give?
A: Its growth is 101%.

Q: With `O=C1NCC(c2cc3ccccc3[nH]c2=O)Nc2ccccc21` (stereo not given) as the compound, how does the growth read?
A: Its growth is 88.1%.

Q: `COc1cc(C2CC(c3c(C)[n+]([O-])c4ccccc4[n+]3[O-])=NN2)cc(OC)c1OC` (stereo not given) was tested. Which growth did it give?
A: The growth was 106%.

Q: With `COc1ccc(C2CC(c3cccs3)=NN2c2ccc(S(=O)(=O)NC(=O)Nc3ccc(C)cc3)cc2)cc1` (stereo not given) as the compound, how does the growth read?
A: Its growth is 95.8%.

Q: Which growth does the source give for `CC(C)(C)c1cc(-c2nc3ccc(N4CCN(CCO)CC4)cc3[nH]2)cc(C(C)(C)C)c1O` here?
A: The growth was 63.2%.

Q: `O=C1OC(c2ccccc2)=N/C1=C\c1ccc([N+](=O)[O-])cc1` was tested. Which growth did it give?
A: The growth was 91.5%.

Q: With `CCN(CC)CCSc1c2ccc(Cl)cc2nc2ccc(OC)cc12` as the compound, how does the growth read?
A: Its growth is 91.3%.

Q: For `Cc1ccc2c(c1)C(=O)C(c1c(-c3[nH]c(=O)c4ccc(C)cc4c3O)c(O)c3ccccc3c1O)=NC2=O`, which growth is on record?
A: Its growth is -2.66% (active).

Q: For `CCC#CC[C@H]1C/C=C2/C(=O)C=C[C@@H]2C/C=C\CCCC(=O)O1`, which growth is on record?
A: The growth was 18.2%.

Q: For `C[C@]12CC[C@@H]3c4cc(O)c(O)cc4CC[C@H]3[C@@H]1CC[C@@H]2O`, which growth is on record?
A: Its growth is 33.3%.

Q: `CCN1C(=O)N(CC)C2Nn3c(s/c(=C4\C(=O)N(C5CCCC5)c5ccccc54)c3=O)=NC21` (stereo not given) was tested. Which growth did it give?
A: The growth was 32.6%.

Q: For `COc1ccc(/C=C2\C(=O)N(C(=O)c3csc(NC(C)=O)n3)N=C2C)cc1`, which growth is on record?
A: Its growth is 99%.

Q: For `CC/C=C\C/C=C\C[C@H]1C/C=C2/C(=O)C=C[C@H]2C/C=C\CCC(=O)O1`, which growth is on record?
A: The growth was 34.1%.

Q: How did the growth turn out when `COc1ccc(C2=CC(c3ccc(Oc4ccnc5cc(Cl)ccc45)c(OC)c3)c3c(nc(OC)[nH]c3=O)N2)cc1` (stereo not given) was run?
A: Its growth is 82.9%.

Q: With `O=C1CCC(=O)N1Cc1ccccc1` as the compound, how does the growth read?
A: The growth was 94.2%.

Q: With `CCN(CC)CCC(=O)c1cccc2ccccc12` as the compound, how does the growth read?
A: Its growth is 90.7%.

Q: How did the growth turn out when `CCN(CC)P(=O)(N(CC)CC)N(CCCSC/C=C(\C)CC/C=C(\C)CCC=C(C)C)CCCN1CCN(C)CC1` was run?
A: The growth was 89.9%.

Q: `CC/C=C\C[C@H]1C/C=C2/C(=O)C(Cl)=C[C@@H]2C/C=C\CCCC(=O)O1` was tested. Which growth did it give?
A: The growth was 2.64% (active).

Q: How did the growth turn out when `O=c1oc2c([nH]c3ccc4ccccc4c32)c2ccccc12` was run?
A: The growth was 109%.

Q: With `CN(C)C/C=C/C(=O)Nc1cc2c(Nc3ccc(F)c(Cl)c3F)ncnc2cc1OCCOC(F)F` as the compound, how does the growth read?
A: The growth was -15.3% (active).

Q: `CCSc1nnc(Nc2ccc(C(C)C)cc2)s1` was tested. Which growth did it give?
A: Its growth is 83.7%.

Q: Which growth does the source give for `COc1ccc(/C=C2\CCCC3=C2NC(C)=NC3c2ccc(OC)c(OC)c2)cc1OC` (stereo not given) here?
A: Its growth is 5.12% (active).

Q: Which growth does the source give for `CC(=O)Nc1nc(C(=O)N2N=C(C)/C(=C/c3ccc(Cl)cc3)C2=O)cs1` here?
A: The growth was 100%.

Source: PubChem BioAssay (NCI)
